From PubChem BioAssay (NCI)
This is part of a sample that, as a whole, favours compounds with a hit. Of some 83,000 tested, about 20% had one in any assay.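 96-well plates, one dose, 48 hours. Percent growth reported; active if below 10.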 Calls of active or inactive are those of the source.

Assays:
Assay in all cases: NCI-60 one-dose screen, 48 h (100 = growth as untreated, 0 = no growth, -100 = all killed)
SK-MEL-2 melanoma = conditions: 10 µM unless noted
EKVX NSCLC = conditions: 10 µM unless noted
SN12C renal = conditions: 10 µM unless noted
UO-31 renal = conditions: 10 µM unless noted
TK-10 renal = conditions: 10 µM unless noted
ACHN renal = conditions: 10 µM unless noted
A498 renal = conditions: 10 µM
HL-60(TB) leukemia = conditions: 10 µM unless noted
CCRF-CEM leukemia = conditions: 10 µM unless noted
MOLT-4 leukemia = conditions: 10 µM unless noted
SR leukemia = conditions: 10 µM unless noted
RPMI-8226 leukemia = conditions: 10 µM unless noted
OVCAR-8 ovarian = conditions: 10 µM unless noted
OVCAR-5 ovarian = conditions: 10 µM unless noted
OVCAR-4 ovarian = conditions: 10 µM unless noted
SK-OV-3 ovarian = conditions: 10 µM unless noted
IGROV1 ovarian = conditions: 10 µM unless noted
OVCAR-3 ovarian = conditions: 10 µM unless noted
HS 578T breast = conditions: 10 µM unless noted

Measured: growth

O=[N+]([O-])c1c(Br)sc(Br)c1[N+](=O)[O-]
inactive: EKVX NSCLC 72.5% | SN12C renal 30% | A498 renal 111% | RPMI-8226 leukemia 16.7% | OVCAR-5 ovarian 76.3% | OVCAR-4 ovarian 30.9% | SK-OV-3 ovarian 98.7%
active: SK-MEL-2 melanoma -20.9% | UO-31 renal -65.7% | TK-10 renal -78.3% | ACHN renal -56.4% | HL-60(TB) leukemia -11.2% | CCRF-CEM leukemia -18.9% | MOLT-4 leukemia -3.6% | SR leukemia -5.81% | OVCAR-8 ovarian 5.21% | IGROV1 ovarian 3.28% | OVCAR-3 ovarian -62.4%

CCCCN1CCCC[C@@H]1C(=O)N[C@H](C(=O)N(C)[C@H](CCc1nc(C(=O)N[C@@H](Cc2ccccc2)C[C@H](C)C(=O)OC)cs1)C(C)C)[C@@H](C)CC
active: SR leukemia 8%
inactive: SK-MEL-2 melanoma 24.8% | EKVX NSCLC 61.2% | SN12C renal 77.6% | UO-31 renal 48% | TK-10 renal 69.2% | ACHN renal 52.2% | A498 renal 32.9% | HL-60(TB) leukemia 27.5% | CCRF-CEM leukemia 61.6% | MOLT-4 leukemia 34.7% | RPMI-8226 leukemia 28.6% | OVCAR-8 ovarian 80.9% | OVCAR-5 ovarian 101% | OVCAR-4 ovarian 56.9% | SK-OV-3 ovarian 49.9% | IGROV1 ovarian 48.9% | OVCAR-3 ovarian 13.8% | HS 578T breast 76%

COc1ccc2c(c1)c(-c1nc(-c3c[nH]c4ncccc34)cs1)cn2CCN1CCOCC1
inactive: SK-MEL-2 melanoma 61.3% | EKVX NSCLC 37.1% | SN12C renal 43.6% | UO-31 renal 15.4% | TK-10 renal 42.3% | ACHN renal 36.5% | A498 renal 71.7% | HL-60(TB) leukemia 61% | CCRF-CEM leukemia 41.6% | MOLT-4 leukemia 45.7% | SR leukemia 45.5% | RPMI-8226 leukemia 22.3% | OVCAR-8 ovarian 37.9% | OVCAR-5 ovarian 82.9% | OVCAR-4 ovarian 28% | SK-OV-3 ovarian 67.9% | IGROV1 ovarian 27.7% | OVCAR-3 ovarian 59% | HS 578T breast 37.5%

Cn1cc(-c2csc(-c3cn(CCN4CCOCC4)c4ccc(F)cc34)n2)c2cccnc21
active: HL-60(TB) leukemia 1.01% | MOLT-4 leukemia 4.03% | RPMI-8226 leukemia 0.0619% | OVCAR-8 ovarian 4.93%
inactive: SK-MEL-2 melanoma 15.8% | EKVX NSCLC 37.5% | SN12C renal 61.4% | UO-31 renal 11% | TK-10 renal 55.7% | ACHN renal 17.7% | A498 renal 68.1% | CCRF-CEM leukemia 12.4% | SR leukemia 33.7% | OVCAR-5 ovarian 75.3% | OVCAR-4 ovarian 30.5% | SK-OV-3 ovarian 78.7% | IGROV1 ovarian 21% | OVCAR-3 ovarian 32.3% | HS 578T breast 60.4%

COc1ccc2c(c1)c(-c1nc(-c3cn(C)c4ncccc34)cs1)cn2CCCCN1CCCCC1
active: SK-MEL-2 melanoma -31.5% | SN12C renal -79.7% | UO-31 renal -89.4% | TK-10 renal -26.8% | ACHN renal -95.2% | HL-60(TB) leukemia -64.9% | CCRF-CEM leukemia -50.5% | MOLT-4 leukemia -65% | SR leukemia -54.3% | RPMI-8226 leukemia -42% | OVCAR-8 ovarian -65.2% | OVCAR-5 ovarian -69.2% | OVCAR-4 ovarian -6.02% | IGROV1 ovarian -62.5%
inactive: EKVX NSCLC 55.4% | A498 renal 71.8% | SK-OV-3 ovarian 38.5%
